# Experiment: binders of probe aHhip on microarray, primary screen, stem cell growth factor project, biochemical, small-molecule microarray, fluorescence 635/667 (AID 1087);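 also: score merges spot fluorescence at 667nm with spot signal to noise ratio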
# Details: higher = more signal
row,Compound,composite z-score
1,O=C(O)C1=CC[C@H]2C(=O)N(c3ccccc3)C(=O)[C@@H]12,0.0749
2,C=CC[C@H](OC(=O)Nc1ccc(SC)cc1)c1ccc(O)c(F)c1,-0.156
3,COC(=O)C1(CC(C)C)C=C2C(=C(C)C(=O)C2C)CN1 (stereo not given),1.43
4,[N-]=[N+]=NCc1ccccc1C[C@]1(C(=O)N2CCCCC2)COC(c2ccc(OCCCO)cc2)=N1,2.35
5,C=C[C@H](C)[C@@H](OC(=O)Nc1ccc(SC)cc1)c1ccc(OCCO)cc1,-0.264
6,COC(=O)Cn1c(C(=O)N(C)C)cc2c1C[C@H]1CN(C(=O)c3ccccc3)[C@@](Cc3ccccc3)(C(=O)OC)[C@@H]21,0.12
7,O=C1c2ccccc2[C@](Cc2ccccc2I)(C(=O)NCCN2CCOCC2)[C@H](c2ccc(CO)cc2)N1Cc1ccccc1C(F)(F)F,0.0156
8,Cc1ccc(S[C@]2(C(=O)NCCN3CCOCC3)CC(=O)N(C(C)C)[C@@H]2c2ccc(CO)cc2I)cc1,-0.166
9,C=C(CCCC)C(=O)CC[C@H](OC(=O)c1ccccc1-c1ccccc1C(=O)O)c1cccc(OCCO)c1,-0.0994
10,[N-]=[N+]=Nc1ccccc1C[C@@]1(C(=O)NCc2ccccc2)N=C(c2ccc(OCCCO)cc2)O[C@@H]1c1ccccc1,-0.0296
11,C=CCNC(=O)[C@@H]1[C@H]2C(=O)O[C@H](c3ccccc3)[C@H](c3ccccc3)N2[C@H](c2ccc(OCCO)cc2)[C@@]12C(=O)Nc1ccc(C#CC3=CCCCC3)cc12,-0.186
12,CC(C)C[C@@H]1NC(=O)[C@H]2C[C@@H](C(=O)O)[C@@H](c3cccc(OCCO)c3)N2C1=O,0.129
13,CC(C)c1ccc(NN2C(C(O)C(C)c3ccccc3)C=CC3C(=O)N(c4ccccc4)C(=O)C32)cc1 (stereo not given),-0.12
14,Cc1ccc(S(=O)(=O)N2[C@@H](c3ccccc3)C(C(=O)O)=C[C@H]2C(C)(C)C)cc1,-0.156
15,CCOC(=O)C1=CC[C@@H](c2ccccc2)N(S(=O)(=O)c2ccc(C)cc2)[C@@H]1C#N,0.0505
16,COCCOC(=O)N1C(=O)[C@@]2(c3cc(C#CCC(C(=O)OC)C(=O)OC)ccc31)[C@H](C(=O)N1CCc3cc(OC)c(OC)cc3C1)[C@H]1C(=O)O[C@H](c3ccccc3)[C@H](c3ccccc3)N1[C@@H]2c1ccccc1OCCO,-0.204
17,CN(C)CCCC[C@@H]1NC(=O)[C@H]2C[C@@H](C(=O)NCCCCCCNC(=O)CS)[C@@H](c3cccc(OCCO)c3)N2C1=O,0.411
18,COc1cc2c(cc1O)C(C)N(Cc1sc3ccccc3c1Cl)CC2 (stereo not given),-0.0994

row,Compound,composite z-score
1,COCCOC(=O)N1C(=O)[C@@]2(c3cc(C#CCC(C(=O)OC)C(=O)OC)ccc31)[C@H](c1ccc(O)cc1)N1[C@H](c3ccccc3)[C@H](c3ccccc3)OC(=O)[C@H]1[C@@H]2C(=O)N1CCc2cc(OC)c(OC)cc2C1,0.224
2,CCOC(=O)C1=CCC(c2ccncc2)N(S(=O)(=O)c2ccc(C)cc2)C1 (stereo not given),-0.0735
3,COC(=O)[C@@]1(Cc2ccc(F)cc2)[C@H]2c3cc(C(=O)N4CCCC4)n(Cc4ccc(C(F)(F)F)nc4)c3C[C@H]2CN1C(=O)c1ccccc1,-0.0799
4,CC(C)(C)OC(=O)CC[C@@]1(C(N)=O)N=C(c2ccc(OCCCO)cc2)O[C@@H]1c1ccccc1CN=[N+]=[N-],0.452
5,C=CCNC(=O)[C@H]1[C@@H]2C(=O)O[C@@H](c3ccccc3)[C@@H](c3ccccc3)N2[C@@H](c2ccc(OCCO)cc2)[C@]12C(=O)N(C(=O)OCCOC)c1ccc(C#CCC(C(=O)OC)C(=O)OC)cc12,1.58
6,C=CCOC(=O)[C@H]1[C@@H]2C(=O)O[C@@H](c3ccccc3)[C@@H](c3ccccc3)N2[C@@H](c2ccc(OCCOC(=O)[C@@H]3C[C@@H]4C(=O)N[C@@H](Cc5ccccc5)C(=O)N4[C@@H]3c3ccc(O)cc3)cc2)[C@]12C(=O)Nc1ccc(I)cc12,-0.0645
7,CCN1C(=O)C2CC(=O)C3C(CN(S(=O)(=O)c4ccc(C)cc4)C3c3ccc(C)cc3)C2C1=O (stereo not given),0.0053
8,C=C(C)C1CN([C@H](CO)c2ccccc2)C(=O)/C1=C\c1ccccc1 (stereo not given in full),-0.174
9,C=C(COC)C(=O)CC[C@H](OC(C)=O)c1ccc(CO)o1,-0.132
10,COC(=O)C(CC#Cc1ccc2c(c1)[C@]1(C(=O)N2)[C@H](C(=O)NC[C@H](O)c2ccccc2)[C@H]2C(=O)O[C@H](c3ccccc3)[C@H](c3ccccc3)N2[C@@H]1c1ccc(O)cc1)C(=O)OC,-0.131
11,C=C[C@H](OC)[C@@H](O)c1ccc(OC)c(O)c1,0.107
12,CC[C@@H](O[Si](C#C[Si](C(C)C)(C(C)C)C(C)C)(C(C)C)C(C)C)c1cn(Cc2cccc(Cl)c2)nn1,-0.0003
13,COC(=O)C1=CC(c2ccc(CO)cc2)=CC(C2CC2)N(Cc2cc3c(cc2Br)OCO3)C=C1C(=O)OC (stereo not given),0.0278
14,O=C(NCCN1CCOCC1)[C@@H]1c2ccccc2C(=O)N(CC23CC4CC(CC(C4)C2)C3)[C@H]1c1ccc(CO)cc1,0.0373
15,COCCCNC(=O)[C@@]1(CCC(=O)OC(C)(C)C)N=C(c2ccc(OCCCO)cc2)O[C@H]1c1ccccc1,0.0424
16,CN1C2C=C(c3ccc(CO)cc3)C(C3C(=O)N(C(N)=O)C(=O)C32)C1C1CC1 (stereo not given),-0.201
17,N#Cc1ccc(NN2C(C(O)c3ccc(B(O)O)cc3)C=CC3CN(c4ccccc4)C(=O)C32)cc1 (stereo not given),-0.439
